The nature of the assay: basal RPMI8226 viability, no added stimulus, profiling panel, cell-based, calcein-AM fluorescence, 48 h, PK04 Diversity Set (AID 1166).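 Note: cells grown under basal conditions without added stimulus; test concentration not given here.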 Particulars: RPMI8226 myeloma viability, higher = more signal.
On to `COc1ccc(C#Cc2ccc3c(c2)[C@]2(C(=O)N3)[C@H](c3ccc(O)cc3)N3[C@H](c4ccccc4)[C@H](c4ccccc4)OC(=O)[C@H]3[C@@H]2C(=O)O)cc1`, for which the z-score was -2.2.
Consider `COC(=O)[C@@]1(Cc2ccccc2)[C@H]2c3cc(C(=O)N(C)C)n(CCN4CNCC4=O)c3C[C@H]2CN1C(=O)c1ccccc1`, for which the z-score is -0.002.
With `O=C1OCC=C[C@H]2OC34C=CCN(Cc5ccccc5)C(=O)[C@H]3N(CCCCCCO)C(=O)[C@@H]4[C@@H]12` (stereo not given in full) the figure was 0.659.
As to `COc1cc2c(cc1OC)CN(C(=O)[C@@H]1[C@H]3C(=O)O[C@H](c4ccccc4)[C@H](c4ccccc4)N3[C@H](c3ccc(OCCO)cc3)[C@@]13C(=O)Nc1ccccc13)CC2`, the z-score is 0.834.
As to `COCCOC(=O)N1C(=O)[C@@]2(c3cc(C#CC4=CCCCC4)ccc31)[C@H](C(=O)N1CCCCCCC1)[C@H]1C(=O)O[C@H](c3ccccc3)[C@H](c3ccccc3)N1[C@@H]2c1ccc(O)cc1`, the z-score is -0.593.
With `C=CCC(OC(C)=O)[C@@H]1[C@@H](N(Cc2cc3ccccc3o2)C(=O)Cc2ccc(F)cc2)c2cc(OCCCO)ccc2N1C(=O)c1ccc2ccccc2c1` (stereo not given in full) the figure was 0.0905; with `CCOC(=O)C[C@H]1[C@H](OC(=O)Cc2ccc3c(c2)OCO3)[C@@H](NC(=O)Cc2ccc(OC)cc2)c2cc(OCCCO)ccc2N1C(=O)c1ccc2ccccc2n1`, -0.577.
For `COCCOC(=O)N1C(=O)[C@@]2(c3cc(C#Cc4ccc(OC)cc4)ccc31)[C@H](c1ccc(O)cc1)N1[C@H](c3ccccc3)[C@H](c3ccccc3)OC(=O)[C@H]1[C@@H]2C(=O)N1CCCCCCC1` the value was -1.29; for `COC(=O)[C@@]1(Cc2ccccc2)[C@H]2c3cc(C(=O)N(C)C)n(Cc4c(CO)[nH]cc(C)c4=O)c3C[C@H]2CN1C(=O)c1ccccc1`, -0.247; for `CN(C)C(=O)[C@]1(CCS(=O)(=O)c2ccccc2)N=C(c2ccc(OCCCO)cc2)O[C@@H]1c1ccccc1N=[N+]=[N-]`, 0.517.
With `CCCCCCc1nc(-c2cc(C)c(OC)c(C)c2)c(C)c2c1[Si](C(C)C)(C(C)C)OC2`, the z-score is -1.44.
On to `CC(C)C[C@@H]1NC(=O)[C@@H]2C[C@H](C(=O)NCCCCCN)[C@H](c3ccc(O)cc3)N2C1=O`, for which the z-score was 0.286.
As to `C[C@H]1NC(=O)[C@@]23C(=O)N[C@@H](Cc4ccccc4)C2[C@H](C)[C@@]2(C)O[C@H]2C3/C=C/C/C=C\CNC(=O)[C@H](Cc2ccccc2)NC1=O` (stereo not given in full), the z-score is -0.45.
For `C=CC[C@]1(C(=O)NCCN2CCOCC2)N=C(c2ccc(OCCCO)cc2)O[C@H]1c1ccccc1CN=[N+]=[N-]` the value was -0.221; for `O=C1O[C@H](c2ccccc2)[C@H](c2ccccc2)N2[C@H]1[C@@H](C(=O)Nc1nc3ccccc3s1)[C@]1(C(=O)Nc3ccccc31)[C@H]2c1ccc(OCCO)cc1`, -1.35; for `CN1C(=O)C2C=CC(C(O)c3cccc(O)c3)N(Nc3ccccc3)C2C1=O` (stereo not given), -1.67.
For `C=C(COC)/C(=C/C[C@H](OC(=O)c1ccncc1)c1ccccc1OCCO)c1cnc2ccccc2c1` the value was -0.533; for `[N-]=[N+]=Nc1ccccc1[C@@H]1OC(c2ccc(OCCCO)cc2)=N[C@]1(Cc1ccccc1)C(=O)NCC(O)CO` (stereo not given in full), -1.81.
With `CCOc1cc(C(O)C2C=CC3C(=O)N(C)C(=O)C3N2Nc2ccccc2)ccc1O` (stereo not given) the figure was -0.429.
For `CCOC(=O)C1=C[C@@H](c2ccccc2)N(S(=O)(=O)c2ccc(C)cc2)[C@H]1c1ccccc1Cl`, the z-score was -0.435.
`COC(=O)c1c2oc(c1C(=O)OC)C(=O)N(Cc1ccccc1)Cc1cn(nn1)C[C@H](Cc1ccccc1)NC(=O)N[C@H](CO)CC2`: the z-score is 1.75.
With `O=C(CS)NCCCCCNC(=O)[C@@H]1C[C@@H]2C(=O)N3CCC[C@H]3C(=O)N2[C@@H]1c1cccc(OCCO)c1` the figure was -0.799.
With `C=C[C@@H](COC(C)=O)N(C(=O)OC(C)(C)C)S(=O)(=O)c1ccc(Br)cc1` the figure was 0.643; with `COc1cccc(/C=C/C=O)c1`, -0.803; with `COc1ccc(CN(C2=CC[C@@]3(C(N)=O)C(=O)C(Cl)=C(Cl)C(=O)[C@@]3(C#N)C2)S(=O)(=O)c2ccc(Br)cc2)cc1`, -1.66.
Take `O=C1O[C@@H](c2ccccc2)[C@@H](c2ccccc2)N2[C@@H](c3ccc(O)cc3)[C@]3(C(=O)Nc4ccc(C#CC5=CCCCC5)cc43)[C@@H](C(=O)NC[C@H](O)c3ccccc3)[C@H]12`: the z-score was -4.54.
For `Cc1ccccc1C(O)C1C=CC2C(=O)N(C)C(=O)C2N1N(c1ccccc1)c1ccccc1` (stereo not given) the value was 0.0748; for `CCOC(=O)[C@H]1[C@@H]2C(=O)N3CCC[C@H]3[C@H](O[Si](C(C)C)(C(C)C)C(C)C)[C@H]2C=C2CCN(S(=O)(=O)c3ccc(C)cc3)C[C@H]21`, -4.09; for `CC(CO)N1C(=O)[C@@H]2[C@H]3C(=O)OCC=C[C@H]3OC23C=CCN(C(C)(C)C)C(=O)[C@@H]13` (stereo not given in full), 0.0608.
As to `O=C1C2C=CC(C(O)c3ccccc3)N(Nc3ccccc3F)C2C(=O)N1c1ccccc1` (stereo not given), the z-score is 0.379.
Regarding `COCCOC(=O)N1C(=O)[C@@]2(c3cc(C#CC4=CCCCC4)ccc31)[C@H](c1ccc(O)cc1)N1[C@H](c3ccccc3)[C@H](c3ccccc3)OC(=O)[C@H]1[C@@H]2C(=O)N1CCN(c2ncccn2)CC1`, the z-score was 0.771.
Take `CC(C)C(=C=CC[C@H](O)c1cccc(OCCO)c1)C[C@H](O)c1cc(Cl)cc(Cl)c1O`: the z-score is 0.205.
For `O=C(NCc1ccccc1)[C@@H]1c2ccccc2C(=O)N(Cc2ccccc2C(F)(F)F)[C@H]1c1ccc(CO)cc1` the value was -0.133.
For `CC(C)Cc1ccc(CN2CC[C@@H](NC(=O)Nc3ccccc3)C2)cc1` the value was -4.03; for `CCC(CC)C(O)C1C=CC2C(=O)N(c3ccccc3)C(=O)C2N1Nc1ccc(C(C)C)cc1` (stereo not given), -0.842.
